20 compounds from PubChem BioAssay can be followed below.

A number with no mark means an inactive call. For some of these results: Results with a measured potency or affinity are listed apart. Calls of active or inactive are those of the source. Unless noted, the rule behind the calls is not given here.

The nature of experiment [1]: antimalarial activity against Dd2 strain (AID 2302;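 active = growth inhibition above 50% at the single 2 µM test dose, taken to imply half-maximal potency below 2 µM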;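 note: 0% = DMSO untreated growth and 100% = chloroquine plus artemisinin killed control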). The note with it: P. falciparum Dd2 in RBCs, LDH growth readout, 72 h; at 2 µM; active compounds read high.
The nature of experiment [2]: human hepatoma cell viability loss – ATP luminescence, cytotoxicity control for P. falciparum antimalarial project, primary screen (AID 2303;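 active = inhibition above 50%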;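 note: 0% = DMSO wells and 100% = digitonin-killed cells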). The note with it: HepG2 viability, 24-48 h, at 10 µM, active compounds read high.
Experiment [3] addresses L-lactate dehydrogenase (Plasmodium falciparum (isolate CDC / Honduras)) (UniProt Q27743). The experiment in a line: PfLDH activity inhibition – cell lysate, 3D7 strain, counter-screen for P. falciparum growth inhibition project (AID 2304).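 Note: 0% = vehicle and 100% = reference inhibitor.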 The settings on record: P. falciparum 3D7 crude extract, LDH APAD/NBT absorbance; at 2 µM; active compounds read high.
The nature of experiment [4]: inhibition of 3D7 malaria parasite growth – strain 3D7 (AID 2306).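 Note: 0% = DMSO wells and 100% = chloroquine plus artemisinin control wells.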 The settings on record: P. falciparum 3D7 erythrocytic growth, LDH absorbance, 72 h; at 2 µM; active compounds read high.
Experiment [5] addresses Calcium-dependent protein kinase 1 (Plasmodium falciparum (isolate 3D7)) (UniProt P62344). In words: PfCDPK1 kinase inhibitors, biochemical, TCAMS library (AID 1159585; cut-off not given, nearly all actives have IC50 up to about 0.98 µM;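 note: inhibitors leave more ATP so luminescence rises with inhibition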). The note with it: recombinant PfCDPK1, Kinase-Glo ATP depletion luminescence.
The target in experiment [6] is Plasmodium falciparum protein kinase 6 (PK6, PF3D7_1337100) (UniProt Q8IDW1). The experiment in a line: PfPK6 kinase inhibitors, biochemical, TCAMS library (AID 1159586). The note with it: recombinant PfPK6, Kinase-Glo ATP depletion luminescence.
Sequence of Plasmodium falciparum protein kinase 6 (PK6, PF3D7_1337100) (Q8IDW1 1-305): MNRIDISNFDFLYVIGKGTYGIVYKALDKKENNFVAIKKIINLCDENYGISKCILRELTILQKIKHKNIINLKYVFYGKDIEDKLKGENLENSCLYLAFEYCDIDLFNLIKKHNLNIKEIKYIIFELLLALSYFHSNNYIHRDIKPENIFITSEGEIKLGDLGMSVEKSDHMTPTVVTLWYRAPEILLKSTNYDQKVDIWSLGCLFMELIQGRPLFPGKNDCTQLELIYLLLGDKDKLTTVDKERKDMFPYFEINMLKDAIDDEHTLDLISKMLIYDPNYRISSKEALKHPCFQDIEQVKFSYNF
Experiment [7] concerns the target Protein kinase 7 (PK7), Plasmodium falciparum 3D7 (PF3D7_0213400) (UniProt Q7YTF7). In words: inhibition of Plasmodium PK7 catalytic activity – biochemical, TCAMS antimalarial set, Kinase-Glo luminescence (AID 1159587). The settings on record: recombinant PfPK7, Kinase-Glo ATP depletion luminescence.
Experiment [8] addresses Calcium-dependent protein kinase 4 (Plasmodium falciparum (isolate 3D7)) (UniProt Q8IBS5). The experiment in a line: PfCDPK4 kinase inhibitors, biochemical, TCAMS library (AID 1159588; cut-off not given, nearly all actives have IC50 up to about 0.91 µM). The note with it: recombinant PfCDPK4, Kinase-Glo ATP depletion luminescence.

Sequence of L-lactate dehydrogenase (Plasmodium falciparum (isolate CDC / Honduras)) (Q27743 whole entry, looked up): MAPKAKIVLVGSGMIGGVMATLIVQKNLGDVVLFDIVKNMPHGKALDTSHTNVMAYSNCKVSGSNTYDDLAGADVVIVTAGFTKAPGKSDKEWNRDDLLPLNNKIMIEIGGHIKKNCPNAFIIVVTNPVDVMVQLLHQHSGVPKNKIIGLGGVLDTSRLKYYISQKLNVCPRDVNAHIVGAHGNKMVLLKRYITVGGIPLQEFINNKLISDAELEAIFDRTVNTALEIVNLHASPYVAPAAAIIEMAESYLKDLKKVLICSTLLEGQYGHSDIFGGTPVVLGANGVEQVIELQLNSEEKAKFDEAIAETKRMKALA
Sequence of Calcium-dependent protein kinase 1 (Plasmodium falciparum (isolate 3D7)) (P62344 whole entry, looked up): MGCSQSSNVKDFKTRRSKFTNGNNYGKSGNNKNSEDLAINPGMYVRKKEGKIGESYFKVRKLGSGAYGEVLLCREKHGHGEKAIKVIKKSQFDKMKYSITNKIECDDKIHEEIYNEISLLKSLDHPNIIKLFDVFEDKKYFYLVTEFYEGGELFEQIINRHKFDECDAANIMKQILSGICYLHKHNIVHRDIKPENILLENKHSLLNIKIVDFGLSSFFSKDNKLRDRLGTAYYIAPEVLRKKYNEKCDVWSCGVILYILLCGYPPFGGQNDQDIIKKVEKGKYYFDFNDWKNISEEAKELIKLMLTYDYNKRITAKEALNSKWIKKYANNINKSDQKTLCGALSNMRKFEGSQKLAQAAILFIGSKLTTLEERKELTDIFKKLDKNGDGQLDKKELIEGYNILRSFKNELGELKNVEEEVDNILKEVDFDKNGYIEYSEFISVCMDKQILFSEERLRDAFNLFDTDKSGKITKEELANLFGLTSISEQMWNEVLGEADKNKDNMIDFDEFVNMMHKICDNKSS
Sequence of Calcium-dependent protein kinase 4 (Plasmodium falciparum (isolate 3D7)) (Q8IBS5 whole entry, looked up): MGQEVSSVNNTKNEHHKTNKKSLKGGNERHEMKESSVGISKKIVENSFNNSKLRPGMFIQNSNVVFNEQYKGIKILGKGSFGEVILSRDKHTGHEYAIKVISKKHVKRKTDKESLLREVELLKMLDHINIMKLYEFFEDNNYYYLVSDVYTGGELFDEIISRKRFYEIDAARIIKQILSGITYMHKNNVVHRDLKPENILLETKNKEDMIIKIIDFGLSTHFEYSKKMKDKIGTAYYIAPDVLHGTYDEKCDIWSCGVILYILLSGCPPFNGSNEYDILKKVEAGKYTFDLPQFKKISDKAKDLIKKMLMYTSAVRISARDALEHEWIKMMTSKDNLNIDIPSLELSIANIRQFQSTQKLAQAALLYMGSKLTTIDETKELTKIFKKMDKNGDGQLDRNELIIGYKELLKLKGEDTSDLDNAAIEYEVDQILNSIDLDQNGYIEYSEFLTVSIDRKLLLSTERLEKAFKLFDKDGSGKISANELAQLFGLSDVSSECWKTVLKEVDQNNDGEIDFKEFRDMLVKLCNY
Sequence of Protein kinase 7 (PK7), Plasmodium falciparum 3D7 (PF3D7_0213400) (Q7YTF7 1-343): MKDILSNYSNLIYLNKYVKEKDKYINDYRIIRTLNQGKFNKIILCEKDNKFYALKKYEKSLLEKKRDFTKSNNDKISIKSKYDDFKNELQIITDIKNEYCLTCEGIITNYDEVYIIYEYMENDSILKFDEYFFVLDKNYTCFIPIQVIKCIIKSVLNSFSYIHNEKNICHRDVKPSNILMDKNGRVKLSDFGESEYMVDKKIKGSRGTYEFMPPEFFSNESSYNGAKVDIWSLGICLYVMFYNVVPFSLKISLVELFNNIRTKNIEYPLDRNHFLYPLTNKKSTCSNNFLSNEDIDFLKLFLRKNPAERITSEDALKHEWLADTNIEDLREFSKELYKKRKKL

For the compound `COc1cccc(-c2nn(C)c3sc(C(=O)NCCN(C)Cc4ccccc4)cc23)c1`, the growth inhibition in experiment [1] is 26%; in experiment [4], 92% (active). In addition, the results for the inhibition in experiment [2] and in experiment [3] were 21% and -3%, respectively. Further, the outcome in experiment [5], in experiment [6], in experiment [7] and in experiment [8] was inactive.

On to `NC(=O)c1cccc(CNCc2ccc(-c3cccc(-c4nc5ccccc5[nH]4)c3)cc2)c1`, for which the growth inhibition in experiment [1] is 94% (active); in experiment [4], 101% (active). The inhibition was 29% in experiment [2] and 3% in experiment [3]. In addition, the outcome in experiment [5], in experiment [6], in experiment [7] and in experiment [8] was inactive.

In the case of `Oc1ccc(CCNc2nc(NCCCOc3ccccc3-c3ccncc3)nc(N3CCNCC3)n2)cc1`, the growth inhibition in experiment [1] is -3%; in experiment [4], 96% (active). For the same compound, the inhibition in experiment [2] was 8%; in experiment [3] it was 1%. In addition, the result in experiment [5], in experiment [6], in experiment [7] and in experiment [8] was inactive.

For `c1ccc(Oc2ccc(Nc3ccnc4cc(-c5ccc(CN6CCNCC6)o5)ccc34)cc2)nc1`, the growth inhibition is 99% (active) in experiment [1] and 100% (active) in experiment [4]. Also, the results for the inhibition in experiment [2] and in experiment [3] were 7% and -1%, respectively. The outcome in experiment [5], in experiment [6], in experiment [7] and in experiment [8] was inactive.

With `Cc1cc(Nc2cc(Cl)cc(Cl)c2)nc(N)n1`, the growth inhibition is 28% in experiment [1] and 94% (active) in experiment [4]. In addition, the inhibition in experiment [2] was -12%; in experiment [3], 3%. Besides, the outcome in experiment [5], in experiment [6], in experiment [7] and in experiment [8] was inactive.

Take `CN1CCN(c2ccnc3ccc(NC(=O)Nc4ccc(-c5ccncc5)c(C#N)c4)cc23)CC1`: the figures for the growth inhibition in experiment [1] and in experiment [4] were 99% (active) and 101% (active), respectively. Besides, the inhibition in experiment [2] is 32%; in experiment [3], -3%. Also, the result in experiment [5], in experiment [6], in experiment [7] and in experiment [8] was inactive.

`Cc1cc(O)c(CN(C)Cc2ccc3c(c2)OCO3)cc1C(C)C`: the growth inhibition in experiment [1] was 74% (active); in experiment [4] it was 98% (active). The inhibition in experiment [2] is 9%; in experiment [3] it was 0%. In addition, the outcome in experiment [5], in experiment [6], in experiment [7] and in experiment [8] was inactive.

With `CC1(C)[C@H]2CC[C@@H](CNc3nc(NCCc4cnc[nH]4)nc(Nc4ccc5c(c4)OCO5)n3)[C@@H]1C2`, the growth inhibition was 88% (active) in experiment [1] and 101% (active) in experiment [4]. The results for the inhibition in experiment [2] and in experiment [3] were 3% and -4%, respectively. Besides, the result in experiment [5], in experiment [6], in experiment [7] and in experiment [8] was inactive.

As to `CN1CC[C@@H](Oc2cc(C(=O)NCc3ccc(Cl)c(Cl)c3)ccc2C(F)(F)F)C1`, the values for the growth inhibition in experiment [1] and in experiment [4] were 4% and 88% (active), respectively. The inhibition was 8% in experiment [2] and 2% in experiment [3]. The outcome in experiment [5], in experiment [6], in experiment [7] and in experiment [8] was inactive.

Take `O=C(NCC1CCC(C(=O)NCCc2ccc(Cl)c(Cl)c2)CC1)c1ccc(O)c(-c2ccc(Cl)c(Cl)c2)c1` (stereo not given): the growth inhibition is 12% in experiment [1] and 94% (active) in experiment [4]. Moreover, the inhibition in experiment [2] is -5%; in experiment [3], -1%. Besides, the result in experiment [5], in experiment [6], in experiment [7] and in experiment [8] was inactive.

In the case of `CN(C)c1ccc(N2C(N)=NC(N)=NC23CCCC3)cc1`, the growth inhibition in experiment [1] is 0%; in experiment [4] it was 97% (active). Also, the inhibition in experiment [2] was 1%; in experiment [3] it was -2%. In addition, the outcome in experiment [5], in experiment [6], in experiment [7] and in experiment [8] was inactive.

Turning to `Cc1cccc2[nH]c(-c3cccc(-c4ccc(NC(=O)c5cnn6cccnc56)cc4)c3)nc12`, the growth inhibition was 73% (active) in experiment [1] and 101% (active) in experiment [4]. Further, the inhibition in experiment [2] was 99% (active); in experiment [3] it was -1%. For the same compound, the result in experiment [5], in experiment [6], in experiment [7] and in experiment [8] was inactive.

For `COc1ccc(NC(=O)/C=C/c2ccccc2Cl)cc1OCCN1CCC(N2CCN(C)CC2)CC1`, the growth inhibition in experiment [1] was 49%; in experiment [4], 102% (active). Besides, the inhibition in experiment [2] was 19%; in experiment [3], 5%. Further, the result in experiment [5], in experiment [6], in experiment [7] and in experiment [8] was inactive.

With `O=C(C1COc2ccccc2O1)N(CCCn1ccnc1)Cc1csc(-c2ccc(CNCc3ccccc3)cc2)n1` (stereo not given), the growth inhibition in experiment [1] was 18%; in experiment [4], 100% (active). The inhibition in experiment [2] was 15%; in experiment [3], -1%. The result in experiment [5], in experiment [6], in experiment [7] and in experiment [8] was inactive.

Regarding `Clc1cccc(CNC2CCN(CC3CCCCC3)CC2)c1`, the growth inhibition is 24% in experiment [1] and 97% (active) in experiment [4]. The inhibition in experiment [2] is 4%; in experiment [3] it was -2%. Further, the outcome in experiment [5], in experiment [6], in experiment [7] and in experiment [8] was inactive.

Turning to `CCN(CCCN1CCCCC1)c1cc(C)nc(Nc2cc(Br)ccc2C)n1`, the growth inhibition in experiment [1] is 39%; in experiment [4], 98% (active). The inhibition in experiment [2] was 32%; in experiment [3], -7%. Further, the outcome in experiment [5], in experiment [6], in experiment [7] and in experiment [8] was inactive.

With `COc1ccc(-c2cc(NCc3ccc(-n4ccnc4)cc3)nc(Nc3ccccc3)n2)cc1`, the growth inhibition was 79% (active) in experiment [1] and 101% (active) in experiment [4]. For the same compound, the results for the inhibition in experiment [2] and in experiment [3] were 8% and 0%, respectively. For the same compound, the outcome in experiment [5], in experiment [6], in experiment [7] and in experiment [8] was inactive.

Regarding `COc1ccc2nccc([C@@H](O)CN3CCC(NCc4cc5cc(Cl)ccc5[nH]4)CC3)c2c1`, the growth inhibition in experiment [1] is 64% (active); in experiment [4], 99% (active). For the same compound, the inhibition in experiment [2] was 27%; in experiment [3], 5%. The result in experiment [5], in experiment [6], in experiment [7] and in experiment [8] was inactive.

In the case of `Cc1[nH]c(C)c(-c2ccc(-c3ccc(F)cc3)nc2)c(=O)c1Br`, the growth inhibition in experiment [1] was 96% (active); in experiment [4], 97% (active). In addition, the inhibition in experiment [2] was 15%; in experiment [3], 0%. Besides, the outcome in experiment [5], in experiment [6], in experiment [7] and in experiment [8] was inactive.

As for `Nc1ncnc2cc(-c3cccc(S(N)(=O)=O)c3)sc12`, the growth inhibition is 99% (active) in experiment [1] and 98% (active) in experiment [4]. For the same compound, the inhibition in experiment [2] is 13%; in experiment [3] it was 2%. Also, the outcome in experiment [5], in experiment [6], in experiment [7] and in experiment [8] was inactive.
